Compound activity: PubChem BioAssay, National Center for Advancing Translational Sciences (NCATS)
Shown are actives, neighbours in structure and some others; about 12% of the full set was active somewhere.
RORgamma inh: ROR gamma (mouse) transcription inhibition | Potency, µM (highest dose often 53.6 µM), usual class: inhibitors | AID 2551 | hit rate 5.4% among 310,000 | Drosophila S2 Gal4-RORgamma UAS-luciferase reporter, 20 h; also: nearly all actives have a fitted effect of over 60% in size
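Stably transfected Drosophila Schneider cells are the test system, with ROR gamma fused to Gal4 and luciferase under UAS control; luminescence is read after 20 hr of 700 uM copper sulfate induction at ambient temperature.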
PLK1 PBD block: PLK1 (human) polo-box domain binding inhibition; P53350; Plk1 PBD binding of FITC phosphopeptide, fluorescence polarization; Potency, µM, hits mostly inhibitors; hit rate 2.8% among 360,000; AID 720504; also: series mostly up to about 57 µM; nearly all actives have a fitted effect of over 65% in size
Target sequence (P53350 whole entry, looked up, the tested form may be a part): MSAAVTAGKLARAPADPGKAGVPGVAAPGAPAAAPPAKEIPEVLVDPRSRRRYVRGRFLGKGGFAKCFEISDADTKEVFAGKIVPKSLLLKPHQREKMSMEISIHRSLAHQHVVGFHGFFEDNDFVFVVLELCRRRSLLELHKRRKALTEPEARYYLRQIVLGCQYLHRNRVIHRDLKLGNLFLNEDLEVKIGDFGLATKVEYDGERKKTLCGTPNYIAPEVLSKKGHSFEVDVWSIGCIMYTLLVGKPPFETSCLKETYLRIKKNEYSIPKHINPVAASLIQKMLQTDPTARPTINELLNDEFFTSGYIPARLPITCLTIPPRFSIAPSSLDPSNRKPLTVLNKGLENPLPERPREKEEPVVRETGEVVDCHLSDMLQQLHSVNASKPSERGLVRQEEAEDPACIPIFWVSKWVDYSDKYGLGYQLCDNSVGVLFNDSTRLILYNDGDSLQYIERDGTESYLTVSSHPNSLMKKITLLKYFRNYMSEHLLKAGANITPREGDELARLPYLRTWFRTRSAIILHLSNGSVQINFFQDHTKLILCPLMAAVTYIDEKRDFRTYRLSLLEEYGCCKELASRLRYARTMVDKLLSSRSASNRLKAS
VP16 counter: Gal4-VP16 reporter inhibition counter-screen; Drosophila S2 Gal4-VP16 UAS-luciferase, luminescence, 20 h; Potency, µM (highest dose often 53.6 µM), hits mostly inhibitors; AID 2546; hit rate 3.5% among 310,000;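 also: Gal4-VP16 expression switched on by copper sulfate through the metallothionein promoter; nearly all actives have a fitted effect of over 50% in size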
ALDH1A1 inh: inhibitors of human aldehyde dehydrogenase 1A1; Purified ALDH1A1, NADH fluorescence, propionaldehyde substrate; P00352; hit rate 7.3% among 220,000; Potency, µM (titrated, usually from 75.3 µM), hits mostly inhibitors; active = well fitted inhibition curve with a large enough effect, not every such curve was filed as active; inconclusive = small, poorly fitted or top-dose-only effect, or another doubt; inactive = no such curve, though single readings can be large or run the other way
Sfp inh: inhibitors of Bacillus subtilis Sfp phosphopantetheinyl transferase. Q9F4F7. Biochemical Sfp PPTase activity, qHTS. Potency, µM, hits mostly inhibitors. hit rate 3.5% among 310,000;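 also: the enzyme is Sfp with the accession as filed and its product quenches rhodamine fluorescence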
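Fluorescence-quenching assay: 15 nM Sfp-PPTase preincubated 15 min at room temperature with compound, then 5 uM rhodamine-CoA and 12.5 uM BHQ-2-labelled YbbR peptide added. Fluorescence (ex 525/em 598 nm) read at start and after 30 min; difference gives rate.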
Each line names hits and unclear results; the compound was inactive in the other large screens. Unless noted, calls follow the shape of the dose curve; as a rule, active = well fitted curve in the direction sought with a large enough effect; inconclusive = small, poorly fitted or top-dose-only effect, or another doubt; inactive = no such curve, though single readings can be large; an effect the other way counts as inactive or inconclusive.

C=CCn1c(SCc2ccccc2C#N)nnc1-c1cc(Br)ccc1O	RORgamma inh 17.8µM, VP16 counter 25.1µM
CC(CN1CCOCC1)C(=O)c1ccccc1 (stereo not drawn)	ALDH1A1 inh 32µM
O=C(NC(Cc1ccccc1)C(=O)O)/C(=C\c1ccco1)NC(=O)c1ccccc1Br (stereo not drawn)	ALDH1A1 inh inconclusive, Sfp inh 50.1µM
CC(C)C(=O)NC(=S)N1CCc2ccccc21	RORgamma inh 8.9µM, VP16 counter inconclusive
Clc1cccc(-c2nc3c4ccccc4ccn3c2CC2CCCCC2)c1	none (no result: RORgamma inh, VP16 counter, ALDH1A1 inh, Sfp inh)
CC(C)Oc1cccc(-c2cc(C(=O)NC(=S)N(C)c3ccccc3C(=O)O)c3ccccc3n2)c1	RORgamma inh 11µM, PLK1 PBD block inconclusive, VP16 counter inconclusive, ALDH1A1 inh inconclusive
O=C(CSc1nnc(NC(=O)c2ccccc2Cl)s1)Nc1ccc2c(c1)oc1ccccc12	ALDH1A1 inh 18µM (no result: PLK1 PBD block)
O=C(CCCCC(=O)Nc1ccccc1Cl)Nc1ccccc1Cl	none (no result: ALDH1A1 inh)
CC12CCC(C(=O)N/N=C/c3ccc(O)cc3)(OC1=O)C2(C)C (stereo not drawn)	none (no result: ALDH1A1 inh)
COc1cc(/C=C(\C#N)C(=O)NCc2ccccc2)ccc1OCc1ccc(C(=O)O)cc1	PLK1 PBD block 19µM (no result: ALDH1A1 inh)
O=C(N/N=C/c1ccc(-c2cccc([N+](=O)[O-])c2)o1)c1ccc([N+](=O)[O-])cc1	RORgamma inh 2.5µM, VP16 counter 5µM
Oc1ccc2ccccc2c1C=NC1CCCCC1	RORgamma inh inconclusive, PLK1 PBD block inconclusive, VP16 counter inconclusive, ALDH1A1 inh inconclusive
COc1ccc2c(c1OC)C(=O)N1N=C(c3ccc(F)cc3)CC21 (stereo not drawn)	PLK1 PBD block 12µM, ALDH1A1 inh inconclusive
COc1ccc(CCC(=O)OCC(=O)NC2CCCC2)cc1OC	none (no result: RORgamma inh, VP16 counter, ALDH1A1 inh, Sfp inh)
Cc1ccc(NC(=O)CSc2n[nH]c(-c3ccccn3)n2)cc1	RORgamma inh 4.5µM, VP16 counter 5.6µM (no result: ALDH1A1 inh)
CC(C)(CCl)C(=O)Nc1ccc(C(F)(F)F)cc1	VP16 counter inconclusive
Cc1ccc(C2CC(=O)Oc3cc(O)ccc32)cc1 (stereo not drawn)	none
Cc1ccc(C(=O)N/N=C/c2cccc(OC(=O)/C=C/c3ccco3)c2)cn1	PLK1 PBD block 27µM, ALDH1A1 inh inconclusive, Sfp inh 32µM
CS(=O)(=O)N1CCN(c2ccc([N+](=O)[O-])cc2F)CC1	ALDH1A1 inh 3.2µM
CC(C)(C)CC(=O)OCC(=O)Nc1cc(C(C)(C)C)nn1-c1ccccc1	PLK1 PBD block 24µM
CCN1CCc2nc(N)oc2CC1	none
CCOC(=O)c1sc(NC(=O)CSc2nc3c(c(=O)n2-c2ccc(C)cc2)SCC3)c(C(=O)OCC)c1C	ALDH1A1 inh 9.5µM
CCNC(=O)C1CCCN(C(=O)c2cccc(C(F)(F)F)c2)CC1 (stereo not drawn)	none (no result: RORgamma inh, VP16 counter, ALDH1A1 inh, Sfp inh)
CC/C(=N/Nc1cccc(C)c1)c1cnnc(SC)n1	ALDH1A1 inh 9.5µM
CCCNC(=O)N(C)C[C@H]1Oc2ncc(C#CCc3ccccc3)cc2C(=O)N([C@H](C)CO)C[C@H]1C	PLK1 PBD block 27µM (no result: RORgamma inh, VP16 counter, ALDH1A1 inh, Sfp inh)
COc1cc(SC)ccc1C(=O)NCCOc1c(C)cc(C)cc1C	Sfp inh 50µM
COc1c(O)cc2c(c1O)C1OC(CO)C(O)[C@H](O)[C@H]1OC2=O (stereo partly drawn)	none (no result: PLK1 PBD block)
c1ccc(-c2nnc(-c3ccccn3)c(-c3ccccn3)n2)nc1	PLK1 PBD block inconclusive, Sfp inh inconclusive (no result: ALDH1A1 inh)
FC(F)(F)c1ccccc1-n1c(CN2CCCCC2)n[nH]c1=S	RORgamma inh 11µM, PLK1 PBD block inconclusive (no result: ALDH1A1 inh)
COc1ccccc1S(=O)(=O)N(C)C[C@@H]1OCc2cnnn2CCCC(=O)N([C@H](C)CO)C[C@H]1C	none (no result: RORgamma inh, VP16 counter, ALDH1A1 inh, Sfp inh)
CCOC(=O)CSC1=NC(=O)/C(=C\c2ccc(OC(C)=O)cc2)S1	PLK1 PBD block 2.12µM, Sfp inh inconclusive
O=C(NCCc1ccccc1)c1ccc2c(=O)[nH]c3c(C(=O)NCC4CCCO4)sc(=S)n3c2c1 (stereo not drawn)	PLK1 PBD block 30µM (no result: ALDH1A1 inh)
O=C1OCCC1Sc1nnc(-c2ccc3c(c2)OCO3)o1 (stereo not drawn)	RORgamma inh 10µM, VP16 counter inconclusive
CCCC(=O)NC(=S)Nc1ccccc1OC	RORgamma inh 10µM, VP16 counter inconclusive
Cc1c(Cl)cccc1NC(=O)CSc1nc(=O)n(CCCN2CCOCC2)c2c1CCCC2	none (no result: RORgamma inh, VP16 counter, ALDH1A1 inh, Sfp inh)
COCCn1c(=S)[nH]c2cc(C(=O)NCC3CCCO3)ccc2c1=O (stereo not drawn)	RORgamma inh inconclusive, ALDH1A1 inh 16µM, Sfp inh inconclusive
CCOc1ccc(NS(=O)(=O)c2ccc(OC)c(C)c2)cc1	ALDH1A1 inh inconclusive
CCC1C(=O)NCCN1C(=O)c1ccc(OC)c(OC2CCN(C(C)=O)CC2)c1 (stereo not drawn)	none (no result: ALDH1A1 inh)
CC(C)c1ccc(S(=O)(=O)/N=C2\C=C(NS(=O)(=O)c3ccccc3)C(=O)c3ccccc32)cc1	PLK1 PBD block 24µM (no result: ALDH1A1 inh)
CC(C)CNC(=O)c1oc2ccccc2c1COc1ccccc1	none
Cc1ccc(C)c(OCC(=O)N2CCc3ccccc3C2)c1	none (no result: ALDH1A1 inh)
COc1ccc(C(=O)C(CN2CCOCC2)c2ccccc2)cc1F (stereo not drawn)	RORgamma inh 11µM, VP16 counter 11µM
Nc1ncc(Br)cc1S(=O)(=O)Nc1cc(C(F)(F)F)cc(C(F)(F)F)c1	PLK1 PBD block 30µM, VP16 counter 22µM (no result: ALDH1A1 inh)
COc1cc(/C=C2\SC(=O)N(c3cccc(Cl)c3)C2=O)cc([N+](=O)[O-])c1O	PLK1 PBD block inconclusive, ALDH1A1 inh 0.891µM
COc1cccc(CNS(=O)(=O)c2ccccc2Br)c1OC	PLK1 PBD block 19µM (no result: RORgamma inh, VP16 counter, ALDH1A1 inh, Sfp inh)
O=C(CN(c1ccccc1)S(=O)(=O)c1ccccc1)Nc1ccc(F)cc1	none (no result: ALDH1A1 inh)
COc1ccc(OC)c(NC(=O)c2ccc(CN(c3cc(Cl)ccc3C)S(=O)(=O)c3ccccc3)cc2)c1	Sfp inh 79µM
CC(C)(C)c1ccc(Nc2n[nH]c3ccccc23)cc1	none (no result: RORgamma inh, VP16 counter, ALDH1A1 inh, Sfp inh)
CC(Oc1ccccc1Br)C(=O)N1CCc2ccccc21 (stereo not drawn)	RORgamma inh 14µM
CN(C)Cc1csc(Nc2ccc(C(F)(F)F)cn2)n1	none (no result: RORgamma inh, VP16 counter, ALDH1A1 inh, Sfp inh)
O=C(CSc1nc2sc3c(c2c(=O)n1-c1ccccc1)CCCC3)NCc1ccco1	ALDH1A1 inh inconclusive
O=C(CCn1c(SCC(=O)NCc2ccco2)nc2ccccc2c1=O)NCCc1ccccc1	none
Cc1ccc(C(=O)NCCc2nnc3ccc(SCC(=O)Nc4nnc(C)s4)nn23)cc1	none (no result: RORgamma inh, VP16 counter, ALDH1A1 inh, Sfp inh)
Cc1ccc(/C=N/n2c(-c3ccncc3)n[nH]c2=S)s1	RORgamma inh inconclusive, Sfp inh 63µM (no result: ALDH1A1 inh)
O=C(CCN1C(=O)COc2ccccc21)NCc1cccs1	PLK1 PBD block 24µM
